Rows were chosen to be rich in hits. Some 2.9% of all compounds tested hit in one or more screens of this group.
IP6K1 inh: inhibitors of human IP6K1; IP6K1 kinase, ADP-Glo luminescence, 2 h; active compounds read low; activity change, % (series mostly up to about 58 µM); 140,000 tested, 0.81% active; AID 1645851; in the data active = activity change below about -25%; also: % is scaled to controls: 0 for no effect and ±100 for the full control effect
Target sequence (Q92551 whole entry, looked up): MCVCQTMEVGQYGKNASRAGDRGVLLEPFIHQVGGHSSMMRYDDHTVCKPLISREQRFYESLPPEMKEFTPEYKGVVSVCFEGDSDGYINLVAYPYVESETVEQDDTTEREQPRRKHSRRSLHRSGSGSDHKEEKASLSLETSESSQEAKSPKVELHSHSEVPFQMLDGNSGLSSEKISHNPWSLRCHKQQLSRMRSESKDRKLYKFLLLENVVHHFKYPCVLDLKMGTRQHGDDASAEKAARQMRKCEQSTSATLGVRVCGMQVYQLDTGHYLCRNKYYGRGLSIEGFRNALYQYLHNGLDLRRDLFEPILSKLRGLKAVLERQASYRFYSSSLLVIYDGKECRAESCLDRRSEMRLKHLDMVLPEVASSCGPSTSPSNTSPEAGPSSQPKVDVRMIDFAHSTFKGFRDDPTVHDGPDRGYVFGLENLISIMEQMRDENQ
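ADP-Glo luminescence measures ADP made by human IP6K1 during a 2 h RT reaction with ATP/IP6 (mix at 1.3 mM/130 uM); top library doses 57.5 and 19.1 uM final.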
KDM5B inh: KDM5B demethylase inhibition | Potency, µM (highest dose often 57.7 µM), usual class: inhibitors | 220,000 tested, 2.6% active | KDM5B demethylase, FDH-coupled NADH fluorescence (FDH is formaldehyde dehydrogenase) | Q9UGL1; also: potency is read from the fitted curve at half-maximal effect; 0% is about no effect; nearly all actives have a fitted effect of over 70% in size
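Here, H3K4me3 peptide (12.5 µM in substrate mix) is demethylated by KDM5BΔAP, 200 nM final, after 10 min compound exposure. Formaldehyde product is coupled through FDH (0.25 U/mL in mix) to NADH fluorescence; 30-min ΔRFU feeds dose-response curves.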
SNCA expr inhib: inhibitors of alpha-synuclein (SNCA) gene expression; HEK-293 SNCA-luciferase knock-in, luminescence, 24 h; Potency, µM (top dose mostly 57.2 µM), for inactives: at the top dose activity change, negative = inhibition, most hits filed as inhibitors; 140,000 tested, 0.17% active; AID 1671194;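 also: potency is read from the fitted curve at half-maximal effect; plate controls were DMSO cells for no effect and cell-free wells for full effect; nearly all actives have a fitted effect of over 45% in size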
HEK293 viab: cell viability loss counter-screen; HEK-293-SNCA-luc viability, GF-AFC fluorescence, 24 h; Potency, µM (series often up to 57.1 µM), for the others: at the top dose activity change, negative = cytotoxicity, most hits filed as cytotoxic; 150,000 tested, 0.12% active; AID 1671193;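 also: potency is read from the fitted curve at half-maximal effect; 0% = DMSO-treated cells and -100% = medium-only wells without cells; nearly all actives have a fitted effect of over 30% in size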
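HEK-293-SNCA-luc cells (1500/well) plated 24 h, then exposed 24 h to a dilution series; GF-AFC added 30 min at 37C, fluorescence 405/540 nm; normalised to medium-only and DMSO wells, Hill fit.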
IP6K1 inh cnf: confirmation of human IP6K1 inhibitors. shares compounds with IP6K1 inh. recombinant IP6K1 kinase, ADP-Glo luminescence, 2 h. Potency, µM (series often up to 49 µM), inactives show top-dose activity change, negative = inhibition, usual class: inhibitors. 1,200 tested, 13% active. AID 1645852; also: potency is read from the fitted curve at half-maximal effect; % is scaled to controls: 0 for no effect and ±100 for the full control effect; nearly all actives have a fitted effect of over 65% in size
* marks the source's active call; other numbers are inactive results; i = inactive; ? = inconclusive; / = not tested or not shown; [ ] = another dose, or the depositor's remark. Unless noted, calls follow the shape of the dose curve; as a rule, active = well fitted curve in the direction sought with a large enough effect; inconclusive = small, poorly fitted or top-dose-only effect, or another doubt; inactive = no such curve, though single readings can be large; an effect the other way counts as inactive or inconclusive.

SMILES	IP6K1 inh	KDM5B inh	SNCA expr inhib	HEK293 viab	IP6K1 inh cnf
COc1ccc(-c2nc(C3CC3)nc3c2CCN(Cc2ccc(F)cc2)CC3)cc1	5	?	-23%	-2%	/
COc1ccc2cc(C(=O)O)nnc2c1	/	i	/	/	/
CCn1nccc1C(=O)N1CCC(CCOC)(NC(=O)c2ccccc2)CC1	4	/	-11%	20%	/
CC(C)c1ccc(NC(=O)c2ccc(=O)n(Cc3ccccc3)c2)cc1	-28*	?	5%	-23%	-25%
COCc1nc2nc(-c3ccccc3)c(-c3ccccc3OC)cc2n1C	5	?	-4%[87.6 µM]	0%[87.6 µM]	/
CCCc1noc(-c2cccn3c(CNC(=O)Cc4ccccc4Cl)nnc23)n1	22	?	?	-2%	/
Cc1cn2nc(C(=O)Nc3ccc(C)c(F)c3)cc2c(N(C)Cc2ccccc2)n1	-4	i	14%	5%	/
O=C(c1ccccc1)N1CCN(C(=O)c2ccc3c(c2)OCO3)CC1	/	i	/	/	/
CC(C)c1ccc(Nc2c(-c3ccsc3)nc3ccc(Cl)cn23)cc1	-31*	i	1%	10%	-11%
COCCN1CCCCCC(O)c2cc(C(=O)N(CCN(C)C)Cc3ccccc3)ccc21 (stereo not drawn)	-4	i	?	-10%	/
O=C(c1ccccn1)N1CCCC2(C1)Nc1cccnc1NC2=NC1CCCC1 (stereo not drawn)	0	?	-14%	-14%	/
O=C(NC1CCCC1)c1cc(C2CC2)nc2onc(C3CCNC3)c12 (stereo not drawn)	7	?	39%	3%	/
O=C(NCc1ccccc1)c1nc2c(o1)CCN(Cc1ccc(F)cc1)CC2	5	i	-5%[87.6 µM]	-5%[87.6 µM]	/
C=CCSc1nc2c(c(=O)n(C)c(=O)n2C)n1Cc1cccc(C)c1	/	i	/	/	/
CCOC(=O)c1ccc(NC(=O)CSc2nccn2-c2cc(C)cc(C)c2)cc1	-27*	i	-11%	0%	?
COc1ccccc1C(=O)NCc1nnc2cc(-c3nc(C(C)C)no3)ccn12	3	22µM*	6%	1%	/
COCC1CN(C)CC12CCN(Cc1ccc(OC)cc1)CC2 (stereo not drawn)	15	?	-8%	-2%	/
Cn1c(=O)c2[nH]c(-c3ccc(S(=O)(=O)O)cc3)nc2n(C)c1=O	/	/	-10%	0%	9%
O=c1cc(-c2ccc(O)cc2)oc2cc(O)cc(O)c12	/	/	-11%	-16%	1.5µM*
Cc1cccc(-c2nnc(SCCC(=O)O)o2)c1	-37*	?	?	14%	?
CCC(C)(C)C(=O)NCc1cc2c(nc1OC)CN(C1CCCC1)C2=O	-30*	i	-3%	-6%	9%
Cc1ccc(CCNC(=O)CCn2nc(-c3ccc(Cl)cc3)ccc2=O)cc1	-28*	?	21%	-1%	-6%
c1csc(CNCc2cccc3[nH]ccc23)c1	/	i	/	/	/
CCN(CC)c1nc2c(S(=O)(=O)c3ccc(C(C)C)cc3)nnn2c2ccsc12	/	i	/	/	/
CN1C(=O)CS(=O)(=O)C12CCN(C(=O)COc1ccc(Cl)cc1)CC2	16	i	-10%	1%	/
SMILES	IP6K1 inh	KDM5B inh	SNCA expr inhib	HEK293 viab	IP6K1 inh cnf
COc1ccccc1CNC(=O)c1ccc2c(c1)nc(C)n2-c1cccc(C)c1	-26*	i	1%	-22%	-15%
Cc1ccc(/C=C/c2nc3ccccc3[nH]2)cc1	-41*	?	-93%	-6%	10µM*
Cc1ccc([N+](=O)[O-])cc1NC(=O)Cn1cnc2c1c(=O)n(C)c(=O)n2C	/	i	/	/	/
Cn1c(=O)c(-c2cccc(Cl)c2)c(O)c2ccccc21	/	i	/	/	/
O=C(NCCc1nc(-c2ccccc2)cs1)c1ccc2nccn2c1	-41*	?	-11%	?	?
COc1ccc(-n2cc(-c3ccccc3)c3c(NC4CCCCC4)ncnc32)cc1	-25*	?	32%	23%	?
CC(NC(=O)CCC(=O)c1ccc(F)cc1)C(=O)N1CCN(c2ccccn2)CC1 (stereo not drawn)	1	?	-3%	-9%	/
Cn1nnnc1Sc1ncnc2scc(-c3ccc(Br)cc3)c12	/	/	/	/	-9%
